The list is not random: actives were taken first. Their share in the collection is about 4.7%.
HepG2 viability – qHTS for Inhibitors of TGF-b: Cytotox Counterscreen. HepG2 CAGA-GFP viability, ATP luminescence, 18 h. Potency, µM (top dose mostly 46.1 µM), for the others: at the top dose activity change, negative = cytotoxicity, actives largely listed as cytotoxic. 410,000 compounds, 0.76% hits. AID 588856, 2011; further: potency means the concentration at half of the fitted maximal effect
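HepG2 CAGA-GFP cells (1000/well, DMEM with 1% FBS) received compound, then TGF-beta at 500 pg/mL final, and were incubated 18 hours at 37 degrees C. Viability was read by CellTiter-Glo luminescence. Media-only wells were set as complete cell-killing and DMSO as no toxicity.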
ATXN2 expr inh – Primary qHTS for Inhibitors of ATXN expression; HEK-293 ATXN2-luciferase reporter, luminescence, 24 h; Potency, µM (highest dose often 57 µM), inactives show top-dose activity change, negative = inhibition, most hits filed as inhibitors; 360,000 compounds, 0.72% hits; further: potency means the concentration at half of the fitted maximal effect; on the % scale 0 is the no-effect control and ±100 the full control effect; nearly all actives have a fitted effect of over 55% in size
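qHTS (up to 57 uM final) was run with 24 h compound exposure of reporter cells at 37 °C. Each well was multiplexed: SteadyGlo luminescence measured ATXN2-luciferase expression after a fluorogenic Gly-Phe-AFC viability readout (25 uM final).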
DRD3 antagonist – qHTS of D3 Dopamine Receptor Antagonist: qHTS. D(3) dopamine receptor (Homo sapiens), P35462. D3R cells, DiscoveRx beta-arrestin luminescence, antagonist mode; hits give low values. max response, negative = inhibition, %. 360,000 compounds, 2.5% hits. AID 652054, 2013; in the data active means max response below about -50%; inconclusive means no clear call, values can overlap the other calls; further: on the % scale 0 is the no-effect control and ±100 the full control effect
Target sequence (P35462 whole entry, looked up): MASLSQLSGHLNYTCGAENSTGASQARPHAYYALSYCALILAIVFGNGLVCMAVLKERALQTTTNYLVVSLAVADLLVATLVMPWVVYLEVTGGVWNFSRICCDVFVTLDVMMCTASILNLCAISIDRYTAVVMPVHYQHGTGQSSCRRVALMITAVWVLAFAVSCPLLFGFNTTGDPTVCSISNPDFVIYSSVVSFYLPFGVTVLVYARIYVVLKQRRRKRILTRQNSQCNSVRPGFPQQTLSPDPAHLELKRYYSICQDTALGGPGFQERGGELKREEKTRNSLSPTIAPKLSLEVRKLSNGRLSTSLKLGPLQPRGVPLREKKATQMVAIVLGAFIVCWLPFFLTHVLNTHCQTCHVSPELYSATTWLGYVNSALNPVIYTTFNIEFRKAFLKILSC
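Cells plated overnight at 1500 cells/well, then exposed to library compounds with dopamine controls for 90 minutes at 37 degrees C. DiscoveRx reagent added for 30–60 minutes at room temperature; luminescence read, quantitative HTS format.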
ATXN viability – Viability Counterscreen for Primary qHTS for Inhibitors of ATXN expression. S2 cells (HEK-293 line with an ATXN2-luciferase reporter) viability, CellTiter-Fluor protease fluorescence, 24 h. Potency, µM (titrated, usually from 56.7 µM), most hits filed as cytotoxic. 400,000 compounds, 0.49% hits. AID 651635, 2014; further: potency means the concentration at half of the fitted maximal effect; nearly all actives have a fitted effect of over 40% in size
DRD3 agonist – qHTS of D3 Dopamine Receptor Agonist: qHTS. D3R DiscoveRx beta-arrestin cells, luminescence, 90 min. 410,000 compounds, 0.58% hits. max activation, %; in the data active means max activation above about 30%; further: 0% is about no effect
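Agonist-mode cell screen: cells plated at 1500/well and incubated overnight at 37 °C, then exposed to library compounds for 90 min at 37 °C. Detection reagent was added for 30–60 min at room temperature, and luminescence was read.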
TGFb SMAD3 inh – qHTS for Inhibitors of TGF-b | HepG2 CAGA-GFP TGF-b/SMAD3 reporter, GFP fluorescence, 18 h; TGF-beta stimulated, 500 pg/mL final | Potency, µM (top dose mostly 46.1 µM), without a hit: at the highest dose activity, negative = inhibition, actives largely listed as inhibitors | 410,000 compounds, 1.2% hits | AID 588855, 2011; further: potency means the concentration at half of the fitted maximal effect; on the % scale 0 is the no-effect control and ±100 the full control effect; nearly all actives have a fitted effect of over 65% in size
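HEPG2 CAGA-GFP cells (1000/well, DMEM with 1% FBS) were pre-incubated 2 h at 37 degrees C, given compound by pin tool, then stimulated with TGF-beta at 500 pg/mL final for 18 h before per-cell GFP fluorescence imaging.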
The depositor's hits bear a star; i = inactive; ? = inconclusive; . = no result given; [ ] = another dose, or the depositor's remark. Unless noted, the call rests on the fitted dose curve; in most records, active means well fitted curve in the direction sought with a large enough effect; inconclusive means small, poorly fitted or top-dose-only effect, or another doubt; inactive means no such curve, though single readings can be large; an effect the other way counts as inactive or inconclusive.

SMILES	HepG2 viability	ATXN2 expr inh	DRD3 antagonist	ATXN viability	DRD3 agonist	TGFb SMAD3 inh
CCc1ccc(-n2c(SCC(=O)NC(C)CC)nc3n[nH]c(C)c3c2=N)cc1 (stereo unspecified)	-14.2%	.	.	.	-16.8	?
CCOP(=O)(c1ccccc1)c1nc(-c2ccccc2Cl)oc1N1CCCCC1 (stereo unspecified)	-70.3%	-8.3%	-72.8*	?	0.2	?
O=C(OCc1cn([C@@H]2CN(CC3CCCCC3)[C@@H](c3ccc(Cl)cc3)C[C@H]2O)nn1)c1ccccc1	-9.4%	-3.1%	0.0	i	-10.2	-6.1%
O=C(CCNC(=O)Cn1cnc2ccccc2c1=O)NCC1CCCO1 (stereo unspecified)	0.2%	0.5%	-0.8	.	4.4	-12.3%
Cc1ccc(C)c(-n2c(CCC(=O)O)ccc2-c2ccc(Cl)cc2)c1	-31.3%	7.1%	.	i	1.4	?
CC(C)C[C@@H](CNCC(=O)[C@H](CC(=O)O)NC(=O)c1[nH]cnc1C(=O)N[C@H](CN)CC(C)C)NC(=O)c1nc[nH]c1C(=O)N[C@@H](Cc1ccccc1)C(=O)O	2.6%	0.0%	-71.9*	i	-44.9	0.5%
CCN(CC)S(=O)(=O)c1cc(OC)ccc1N=Nc1ccc(O)c2ncccc12	-26.1%	.	-108.4*	.	-6.9	?
CCC1C(=O)NCCN1Cc1ccc2c(c1)CN(Cc1cc(OC)c3c(c1)OCO3)CCO2 (stereo unspecified)	.	.	.	i	.	.
O=C(CCN1CCc2ccccc2C1)c1ccc2c(c1)OCCO2	7.08µM*	-5.1%	-88.4*	i	-8.3	?
C=CCn1c(C)cc(C(=O)CSc2nc3ccccc3c(=O)[nH]2)c1C	5.5%	14.9%	-62.2*	i	8.6	-24.1%
O=C(CNC(=O)c1ccccc1Cl)N/N=C/c1ccc([N+](=O)[O-])s1	10µM*	-30.5%[11.3 µM]	-5.4	i	5.7	12.6µM*
Cc1nn(-c2ccc(N3CCOCC3)nn2)c(C)c1CCC(=O)Nc1ccc(F)cc1F	2.6%	.	.	.	74.6*	8.5%
CCCCS(=O)(=O)c1oc(-c2ccc(F)cc2)nc1S(=O)(=O)c1ccc(C)cc1	3.55µM*	.	.	.	-14.2	4.47µM*
Cc1ccc(C)c(CN2C(=O)c3ccccc3S(=O)(=O)c3ccc(C(=O)NCCCN4CCCC(C)C4)cc32)c1 (stereo unspecified)	11.2µM*	.	.	.	-19.4	.
CC(C)(C)OC(=O)N1CCC(c2c(C(=O)N3CCN(c4ccccc4F)CC3)cnn2C(C)(C)C)CC1	-2.5%	.	.	.	5.5	-1.3%
CC1CCN(CC(O)COCCOc2ccc(Br)cc2)CC1 (stereo unspecified)	6.5%	19.1%	21.2	i	-3.2	13.3%
c1ccc2nccnc2c1	3.98µM*	.	.	.	.	2.82µM*
Cc1nnc(N2CCC(C(=O)NCc3ccc(F)cc3)CC2)c2nn(-c3ccc(Cl)cc3)c(C)c12	-80.9%	-12.7%	.	i	-6.0	?
COC(=O)CCNC(=O)N1CCN(c2nnc(C)c3c(C)n(-c4ccc(Cl)cc4)nc23)CC1	9.2%	-13.4%	.	i	-6.7	-1.8%
CC(C)Oc1ccc(CN2CCc3nc(Nc4ccc5c(c4)OCCO5)ncc3C2)cc1	-34.8%	-29.9%	.	i	5.0	?
CC(C)N(Cc1ccccc1)C(=O)c1cc2ccc3cccnc3c2[nH]1	-37.9%	.	.	.	5.2	11.2µM*
CCc1ccccc1OCCCN1CCCC1	-0.8%	.	?	i	-2.0	19.1%
O=C(CSc1nc(NS(=O)(=O)c2ccccc2)cc(=O)[nH]1)Nc1ccc(Cl)cc1	-27.3%	-26.2%	-17.3	i	-3.5	0.7%
CC(=O)N1CCc2cc(CNS(=O)(=O)c3cccs3)ccc21	2.8%	.	.	.	7.5	3.4%
O=C(NCc1ccccc1)c1nc[nH]c1C(=O)N1CCN(c2ccccc2)CC1	-3.3%	12.8%	-4.1	i	-0.3	-7.2%
SMILES	HepG2 viability	ATXN2 expr inh	DRD3 antagonist	ATXN viability	DRD3 agonist	TGFb SMAD3 inh
CC(=O)OCCNc1cc(SC(C)C)c2nonc2c1[N+](=O)[O-]	1.4%	-15.9%	6.3	i	-0.1	8.0%
COc1cccc(C(=O)NCC(=O)OCC(=O)Nc2ncc(Cl)cc2Cl)c1	10µM*	9.6%	0.0	i	-6.4	40.2%
CCN(c1ccccc1)S(=O)(=O)c1ccc2[nH]cc(C(=O)NC3CCCCC3)c(=O)c2c1	-101.0%	?	.	?	-1.7	7.94µM*
Cc1nc([N+](=O)[O-])cn1CC(=O)c1ccc2c(c1)OCCO2	-9.4%	.	.	.	.	3.5%
O=C1CCCC(O)=C1C(C#Cc1ccccc1)C1=C(O)CCCC1=O	15.8µM*	?	-61.4*	?	-5.0	?
CO/N=C(\C(=O)N[C@@H]1C(=O)N2C(C(=O)O)=C(CSc3nnnn3C)CS[C@H]12)c1csc(N)n1	.	.	.	.	6.3	.
O=C(Nc1ccccc1Cl)C1CCN(Cc2cnn(-c3ccccc3)c2-n2cccc2)CC1	-6.8%	40.9%	-79.8*	i	2.8	?
CC(C)c1ccccc1NC(=O)Cn1cnc2c1c(=O)n(C)c(=O)n2C	-2.2%	-1.6%	.	i	1.9	-8.0%
COc1ccc(-c2cc(C(=O)NC(Cc3cc4ccccc4[nH]3)C(=O)O)c(C)o2)cc1OC (stereo unspecified)	-11.5%	11.5%	4.3	i	36.4*	?
O=C(Nc1cccc(Oc2ccccc2)c1)c1ccc(-n2cncn2)c2ccoc12	-24.5%	-23.7%	98.9	6.31µM*	21.2	-3.0%
CCCOc1ccc(CN(C(=O)c2cc(=O)c3ccc(C)cc3o2)C2CCS(=O)(=O)C2)cc1 (stereo unspecified)	-16.9%	3.7%	.	i	-0.6	-24.9%
COc1ccccc1N1CCN(C(=O)c2nc(SC)ncc2Cl)CC1	-28.6%	12.1%	.	?	-10.2	?
CCn1c2ccccc2c2cc(/C=N/NC(=O)c3cc(O)cc(O)c3)ccc21	-51.6%	-22.3%	3.5	?	5.1	15.8µM*
O=[N+]([O-])c1cccc(/C=N/n2c(COc3ccccc3)n[nH]c2=S)c1	-25.3%	1.0%	-2.0	i	-30.9	-5.6%
Nc1ccc(C(=O)OCCCc2nc3ccccc3[nH]2)cc1	10µM*	8.8%	-10.4	i	-18.1	4.8%
Cc1cccc(C)c1NC(=O)c1ccc2c(c1)nnn2C1CCCC1	-9.2%	-15.8%	.	i	-17.1	0.0%
CC(C)(C)c1cc(C(=O)NNc2cc(C(F)(F)F)ccc2Cl)n(Cc2ccccc2)n1	10µM*	?	24.1	i	11.3	11.2µM*
CCCS(=O)(=O)c1nc(S(=O)(=O)c2ccc(C)cc2)c(N2CCN(CC)CC2)s1	0.9%	7.9%	-108.9*	i	-19.3	-3.2%
CCOC(=O)C1(C)/C(=N/Nc2ccccc2OC)C(=O)C(=O)N1c1ccccc1 (stereo unspecified)	-14.2%	-5.7%	-16.1	i	2.7	-13.9%
COc1nc(C)cnc1NS(=O)(=O)c1cccnc1-c1ccc(-c2nnco2)cc1	.	-7.0%	.	.	.	.
